Results as given in PubChem BioAssay AID686979 (National Center for Advancing Translational Sciences (NCATS), 2013).
“And” between values parts separate entries of the source, which are not always exact repeats. Equal values may be shown once. Among all 420,000 compounds or so, about 50,000 (12%) were called active. About 26% were inconclusive and are not listed. Only a selection was taken, and actives are over-represented in it overall. A number with no mark means an inactive call. Calls follow the shape of the dose curve; as a rule, active = well fitted inhibition curve with a large enough effect; inconclusive = small, poorly fitted or top-dose-only effect; inactive = flat fitted curve, though single readings scatter.

Assay: qHTS for Inhibitors of human tyrosyl-DNA phosphodiesterase 1 (TDP1): qHTS in cells in presence of CPT; also: nearly all actives have a fitted effect of over 55% in size
Conditions: chicken DT40 Tdp1-/-;hTDP1 cells + 20 nM CPT, ATP luminescence, 48 h; series mostly up to 46.2 µM; activity change, negative = growth inhibition: at the top concentration
From the text: Human tyrosyl-DNA phosphodiesterase 1 (TDP1) is a novel repair gene, and we propose to use it as a new target for anticancer drug development. TDP1 is not an essential protein, but under treatment with topoisomerase I poison (camptothecin: CPT), TDP1 works as a critical factor for cell survival. To directly identify novel TDP1 inhibitors active in a cellular environment, we have knocked-out the Tdp1 gene in chicken DT40 cells (Tdp1-/-) and generated a complemented counterpart cells that contains a stable transfection of the human TDP1 gene (Tdp1-/-;hTDP1 cells). For the primary screen, Tdp1-/-;hTDP1 cells will be exposed to small molecules in the presence or absence of CPT, and their growth kinetics will be evaluated after 48 hours by measuring ATP activity. […] The hit compounds will then be evaluated in the presence or absence of CPT using Tdp1-/- cells. […] In tertiary assays, biochemical gel-based assays will be used to assess whether the hit compounds specifically target TDP1. To this end, we have screened this cell line against the MLSMR in two primary screens. In one screen we add CPT and in the other we screen in the absence of CPT; this AID represents the screen where CPT was present. NIH Chemical Genomics Center [NCGC] NIH Molecular Libraries Probe Centers Network [MLPCN] MLPCN Grant: MH095538 Assay Submitter (PI): Yves Pommier, NCI
DT40-hTDP1 cells with 20 nM Camptothecin (add 20 microL of 1 mM CPT stock in 1 L of cell culture medium) were dispensed at 400 cells/5microL/well in tissue culture treated 1536-well white wall/solid bottom assay plates (Greiner Bio-One North America, NC, U.S.A.) using a Multidrop Combi 8 channel dispenser (Thermo Fisher, Waltham, MA, USA). 23 nL compounds and controls were transferred using the pin tool (Kalypsys, San Diego, CA, USA) to the assay plates. The assay plates were then incubated at 37 masculineC for a minimum 48 hr. Three microL of Cell Titer Glo solution was added to the plates and incubated at RT in dark for 30 min. Luminescence was read using ViewLux (Perkin Elmer) with 1 sec exposure slow speed, high gain and 2x binning.
% is scaled to controls: 0 for no effect and ±100 for the full control effect; potency is read from the fitted curve at half-maximal effect.

SMILES	activity change, negative = growth inhibition	Potency
Oc1ccc(Br)cc1C1C=C(c2ccc3c(c2)OCO3)NC(c2ccc(Cl)cc2)N1 (centres undefined)	–	7.08 µM (active)
CCCCC1(C(=O)OCC)NC(c2ccc(O)cc2)C2C(=O)N(c3ccccc3)C(=O)C21 (centres undefined)	–	14.6 µM (active)
CC(NC(=O)COC(=O)CCC(=O)c1ccc(Cl)cc1)c1ccccc1 (centres undefined)	-8.03%	–
Cc1ccc(NC(=O)CCCn2c(=O)c3cccn3c3ccccc32)cc1Cl	-24.8%	–
COc1ccc(N(C)C(=O)C2CCN(S(=O)(=O)c3cccc4nsnc34)CC2)cc1	-8.02%	–
Cc1ccc(S(=O)(=O)/N=C(/Nc2ccccn2)c2ccc(Cl)cc2)cc1	-19.3%	–
COc1ccc(/C=C2\SC(=S)N(CCC(=O)Nc3ccccn3)C2=O)cc1OC	10.6%	–
COC(=O)c1ccc2nc(-c3ccc(C)cc3)c(Cc3ccc(OC)cc3C)n2c1	–	23.1 µM (active)
CC(C)(C)c1ccc(CCC2OCC(CN3CCOCC3)O2)cc1 (centres undefined)	–	20.6 µM (active)
CSc1ccc(S(=O)(=O)NCC(=O)OCC(=O)NC2(C#N)CCCCC2)cc1[N+](=O)[O-]	-3.09%	–
O=C(O)c1ccc(-n2nc(-c3ccccc3)c3ccccc3c2=O)cc1	-17.4%	–
COCCN(Cc1cc2cc3c(cc2nc1Cl)OCO3)C(=O)c1cccc(C)c1	–	7.31 µM (active)
CC(C)(C)CN1C(=O)C(=O)NC[C@H]1Cc1cccc2ccccc12	-9.63%	–
COc1cc(OC)c(C2=NOC(C(=O)Nc3c(C)n(C)n(-c4ccccc4)c3=O)C2)cc1Cl (centres undefined)	-4.68%	–
CC1CCCCC1NC(=O)c1cn(C)c2ccc(S(=O)(=O)N3CCOCC3)cc2c1=O (centres undefined)	-3.99%	–
CCN(CCN(C)C)C(=O)c1ccc2nc(C)c(N(C)C(=O)CCc3ccccc3)n2c1	13.7%	–
O=C(Nc1nnc(Cc2ccccc2)s1)c1cnccn1	-5.61%	–
S=C(Nc1ccc(Cl)cc1Cl)N1CCCC1	1.1%	–
O=C(NNC(=O)c1csc(-c2cccnc2)n1)Nc1ccc(Cl)cc1	-15%	–
COc1cc(C(=O)OCc2cc(=O)n3ccsc3n2)ccc1OC(C)C	–	23.1 µM (active)

SMILES	activity change, negative = growth inhibition	Potency
Cc1ccc(S(=O)(=O)N/N=C(\c2ccccc2)C2CC2)cc1	-15.3%	–
COCCCNc1nc2ccccc2nc1NS(=O)(=O)c1ccc(F)cc1	-6.29%	–
CC(=O)Nc1cncc(-c2ccccc2CO)n1	17.6%	–
SCc1nc2ccc(Cl)cc2[nH]1	–	5.62 µM (active)
CN(Cc1ccccc1)S(=O)(=O)c1nnc(NC(=O)c2ccccc2F)s1	-20.1%	–
CC1CCCCC1NC(=O)COC(=O)Cc1ccc(Cl)cc1 (centres undefined)	-2%	–
CN(C)CCCN(C(=O)COc1ccccc1)c1nc2c(Cl)cccc2s1	-17.7%	–
COc1cccc(NC(=O)C2(C)CCN2Cc2ccccc2Cl)c1 (centres undefined)	–	25.9 µM (active)
COc1cccc(C(=O)NC2=NC(c3ccc(N(C)C)cc3)CC(=O)N2)c1 (centres undefined)	-17.6%	–
COc1ccc(OCC(O)CN(C)C(=O)C(C)Oc2ccccc2)cc1 (centres undefined)	-25.8%	–
Cc1c(C(=O)Nc2cccc(-c3nnc4n3CCCCC4)c2)oc2ccccc12	–	14.6 µM (active)
Cc1nc2nc(C)c(NS(=O)(=O)c3ccc(C(C)(C)C)cc3)c(=O)n2[nH]1	-11.1%	–
CC(=O)Nc1ccc(N2C(=O)CC(Sc3nccc(C)n3)C2=O)cc1 (centres undefined)	-22.2%	–
C=CC1C(OC2OC(CO)C(O)C(O)C2O)OC=C(C(=O)OC)C1CC1CC(=O)CC(CC(=O)CCc2ccc(O)cc2)O1 (centres undefined)	-3.31%	–
CC(C)(C)NC(=O)COC(=O)c1cc(Br)ccc1Cl	4.4%	–
COC(=O)c1cc(NC(=O)c2ccco2)ccc1N1CCOCC1	2.1%	–
CCC(=O)N(Cc1cc2cc(OC)ccc2[nH]c1=O)c1ccccc1C	-12.5%	–
COc1ccccc1CNc1nc(Nc2ccccc2Cl)c2sccc2n1	–	9.2 µM (active)
CC(=O)Nc1ccc(S(=O)(=O)N2CCC(C(=O)N[C@@H](Cc3ccccc3)C(=O)O)CC2)cc1	-13.1%	–
Cn1c(Cc2cccs2)nnc1SCC(=O)Nc1ccccc1	-14.6%	–

SMILES	activity change, negative = growth inhibition	Potency
CC(C)C(NC(=O)c1c(F)cccc1F)C(=O)NCc1ccncc1 (centres undefined)	-27.6%	–
COC(=O)c1ccc2nc(-c3cccc(Br)c3)c(Cc3ccccc3C(F)(F)F)n2c1	-1.17%	–
CC(C)(C)c1ccc(C(=O)NCCC(=O)NCc2ccco2)cc1	-27.3%	–
CCOC(=O)c1cc2cc3ccccc3cc2oc1=O	1.87%	–
C=CCn1c(CCNC(=O)c2cccs2)n[nH]c1=S	-7.48%	–
O=C(Nc1ccc(Cl)c(Cl)c1)N1CC=C(c2ccccc2)CC1	–	23.1 µM (active)
Cc1cccc(NC(=O)c2cccc(C(=O)Nc3cccc(C)c3C)n2)c1C	-23.1%	–
Cc1nc(SCC(=O)N2CCN(c3ccccc3)CC2)[nH]c(=O)c1C	-1.67%	–
S=C(Nc1ccc(Br)cc1)NC1CCN(Cc2ccccc2)CC1	–	16.4 µM (active)
Cc1ccc2nc(N3C(=O)C(O)=C(C(=O)c4ccco4)C3c3cccc(O)c3)sc2c1 (centres undefined)	-0.56%	–
COc1ccc(S(=O)(=O)NCCc2cc3ccc(C)c(C)c3[nH]c2=O)cc1	–	14.6 µM (active) and 18.4 µM (active)
CN(C(=O)CSc1nnc(C2CC2)n1C)C1CCCc2ccccc21 (centres undefined)	-12.5%	–
CSc1ccc(/C=C2\NC(=O)NC2=O)cc1	-13.4%	–
Cc1ccc(/C=C/C(=O)OCC(=O)NCc2ccc(Cl)cc2)o1	1.25%	–
CCN(C(=O)CSc1ncnc2sccc12)c1c(N)n(Cc2ccccc2)c(=O)[nH]c1=O	9.86%	–
Clc1ccc(-c2ncc3ccccn23)c(Cl)c1	24%	–
O=C(COc1ccccc1)NCCc1nc2ccccc2[nH]1	-7.59%	–
COc1cc(OC)c(N(C)C(=O)c2cc3c(=O)oc4ccccc4c3s2)cc1Cl	4.07%	–
Cc1ccc(N=C2NC(=O)c3cccc([N+](=O)[O-])c32)cc1	-21.1%	–
